Inconclusive results are not listed. Activity calls are given as the source filed them. Unless noted, calls follow the shape of the dose curve; as a rule, active = well fitted inhibition curve with a large enough effect; inconclusive = small, poorly fitted or top-dose-only effect; inactive = flat fitted curve, though single readings scatter.

Experiment [1] can be described thus: qHTS drug screen for cell cycle checkpoint inhibitors in PARPi-resistant BRCA-mutant ovarian cancer cell lines. (AID 1963452; calls by dose curve). The note with it: PEO1/OlaR viability, CellTiter-Glo luminescence, 96 h, stronger effect = lower value. Summed up: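 PEO1, PEO4 and PEO1/OlaR ovarian cancer cells, 600 per well, exposed 96 h at 37C to a dilution series. Viability read by CellTiter-Glo luminescence, normalized to DMSO and empty wells; activity summarized as Z-AUC.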
For orientation: Quantitative high-throughput screening tests each substance at several concentrations.

A short description of experiment [2]: qHTS profiling for inhibitors of Plasmodium falciparum proliferation (AID 504749). Also: potency is read from the fitted curve at half-maximal effect.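 As to activity, negative = inhibition: 0% = DMSO vehicle and full inhibition = artemisinin control.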 As to all read-outs here: nearly all actives have a fitted effect of over 60% in size. The note with it: P. falciparum in erythrocytes, SYBR Green DNA, 72 h; for activity, negative = inhibition: at 28.7 µM (top of the series). Summed up:
(§1)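 P. falciparum-infected erythrocytes (0.3% parasitemia, 2.5% hematocrit final) were exposed to compounds for 72 h at 37 C in 5% CO2, then lysed with SYBR Green buffer overnight at room temperature; parasite DNA fluorescence was normalized to artemisinin and DMSO controls.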

Experiment [3] has as its system 3D7. The experiment is described as above. The note with it: P. falciparum in erythrocytes, SYBR Green DNA, 72 h; series mostly up to 28.7 µM. The essentials: as §1
The subject of experiment [4] is 7G8. Described as above. The note with it: P. falciparum in erythrocytes, SYBR Green DNA, 72 h; series mostly up to 28.7 µM. Summed up:
as §1

In experiment [5] the test system is AA1029. Described as above. The note with it: P. falciparum in erythrocytes, SYBR Green DNA, 72 h; series mostly up to 28.7 µM. The essentials:
as §1

Experiment [6] relates to AS120. Described as above. The note with it: P. falciparum in erythrocytes, SYBR Green DNA, 72 h; series mostly up to 28.7 µM. Summed up:
as §1

Experiment [7] deals with ATS189. Described as above. The note with it: P. falciparum in erythrocytes, SYBR Green DNA, 72 h; series mostly up to 28.7 µM. The essentials: as §1
The subject of experiment [8] is ATS95. The experiment is described as above. The note with it: P. falciparum in erythrocytes, SYBR Green DNA, 72 h; series mostly up to 28.7 µM. Summed up:
as §1

Experiment [9] has as its system C2A. The experiment is described as above. The note with it: P. falciparum in erythrocytes, SYBR Green DNA, 72 h; series mostly up to 28.7 µM. Summed up: as §1

For `Fc1ccc(C(OCCN2CCN(CCCc3ccccc3)CC2)c2ccc(F)cc2)cc1`, the Z-AUC in [1] was 0.198 (inactive); in experiment [1] (measured here: PEO1 parental Z-AUC) it was -0.0312; in experiment [1] (measured here: PEO4 Z-AUC), -0.0118. For the same compound, the Potency was 8.91 µM (active) in experiment [2] (parasite line A); 11.2 µM (active) in experiment [2] (parasite line B); 8.91 µM (active) in experiment [3]; 3.55 µM (active) in [4]; 7.08 µM (active) in experiment [5]; 4.47 µM (active) in experiment [6]. Further, the Potency was 8.91 µM (active) in experiment [7], 7.94 µM (active) in [8] and 11.2 µM (active) in experiment [9].
Regarding `CCCC(C)(COC(N)=O)COC(=O)NC(C)C` (configuration not stated), the activity, negative = inhibition was 8.09% (inactive) in [2] (parasite line A) and 15.9% (inactive) in experiment [2] (parasite line B). Moreover, the Potency entry in experiment [3], in experiment [4], in [5], in [6], in [7] and in [8] was “inactive” throughout. In addition, the Potency result in experiment [9] was “inactive”.
For `CCC(C(N)=O)N1CCCC1=O` (configuration not stated), the activity, negative = inhibition in [2] (parasite line A) is 2.96% (inactive); in experiment [2] (parasite line B) it was 6.9% (inactive). The Potency result in experiment [3], in experiment [4], in experiment [5], in experiment [6], in experiment [7] and in experiment [8] was “inactive” in each case. In addition, in [9], the Potency result is “inactive”.
As to `COc1ccc(C(CN(C)C)C2(O)CCCCC2)cc1` (configuration not stated), the activity, negative = inhibition in [2] (parasite line A) is 4.2% (inactive); in experiment [2] (parasite line B), -12.5% (inactive). For the same compound, the Potency result in experiment [3], in experiment [4], in [5], in [6], in experiment [7] and in experiment [8] was “inactive” in each case. The Potency result in experiment [9] was “inactive”.
For the compound `CC[N+](CC)(CC)CC`, the activity, negative = inhibition in experiment [2] (parasite line A) was 15.6% (inactive); in [2] (parasite line B), 17.3% (inactive). Also, the Potency entry in experiment [3], in [4], in experiment [5], in experiment [6], in experiment [7] and in experiment [8] was “inactive” in each case. Moreover, the Potency result in experiment [9] was “inactive”.
Regarding `CN1C(=S)CN=C(c2ccccc2)c2cc(Cl)ccc21`, the activity, negative = inhibition is -4.94% (inactive) in [2] (parasite line A) and 2.35% (inactive) in experiment [2] (parasite line B). In addition, the Potency result in [3], in experiment [4], in [5], in [6], in experiment [7] and in experiment [8] was “inactive” throughout. The Potency entry in experiment [9] was “inactive”.
Turning to `NCC(CC(=O)O)c1ccc(Cl)cc1` (configuration not stated), the activity, negative = inhibition is 6.71% (inactive) in experiment [2] (parasite line A) and 18.2% (inactive) in experiment [2] (parasite line B). Moreover, the Potency entry in experiment [3], in [4], in [5], in [6], in experiment [7] and in experiment [8] was “inactive” each time. Moreover, the Potency result in experiment [9] is “inactive”.
Take `CCOC(=O)C1(c2ccccc2)CCN(CCC(C#N)(c2ccccc2)c2ccccc2)CC1`: the Potency is 2.51 µM (active) in experiment [2] (parasite line A); 3.16 µM (active) in experiment [2] (parasite line B); 2.51 µM (active) in experiment [3]; 2.24 µM (active) in experiment [4]; 3.16 µM (active) in experiment [5]; 2.24 µM (active) in [6]. Further, the Potency in experiment [7], in experiment [8] and in [9] was 3.55 µM (active) each time.
Consider `CCC(COC(=O)c1cc(OC)c(OC)c(OC)c1)(c1ccccc1)N(C)C` (configuration not stated), for which the activity, negative = inhibition in experiment [2] (parasite line A) is -11.1% (inactive); in [2] (parasite line B), -13.8% (inactive). Besides, the Potency entry in experiment [3], in experiment [4], in experiment [5], in [6], in experiment [7] and in experiment [8] was “inactive” in each case. Besides, in experiment [9], the Potency entry is “inactive”.
Turning to `CC1NCCOC1c1ccccc1` (configuration not stated), the activity, negative = inhibition was 8.85% (inactive) in experiment [2] (parasite line A) and 5.03% (inactive) in [2] (parasite line B). Also, the Potency result in experiment [3], in [4], in [5], in [6], in [7] and in experiment [8] was “inactive” throughout. The Potency entry in experiment [9] was “inactive”.
For `O=[N+]([O-])c1cc([As](=O)(O)O)ccc1O`, the Potency in experiment [2] (parasite line A) was 3.98 µM (active); in [2] (parasite line B), 3.16 µM (active); in experiment [3] it was 3.98 µM (active); in experiment [4] it was 3.98 µM (active); in experiment [5] it was 3.16 µM (active); in experiment [6], 3.16 µM (active).
Take `Cc1ccc(-c2nc3ccc(C)cn3c2CC(=O)N(C)C)cc1`: the figures for the activity, negative = inhibition in experiment [2] (parasite line A) and in [2] (parasite line B) were -4.35% (inactive) and -1.84% (inactive), respectively. Besides, the Potency result in experiment [3], in experiment [4], in [5], in experiment [6], in experiment [7] and in experiment [8] was “inactive” throughout. Moreover, the Potency result in experiment [9] is “inactive”.
As to `NCC(O)c1ccc(O)cc1` (configuration not stated), the activity, negative = inhibition in [2] (parasite line A) was 10.2% (inactive); in [2] (parasite line B) it was 3.73% (inactive). Also, the Potency entry in [3], in [4], in [5], in [6], in experiment [7] and in experiment [8] was “inactive” in each case. In experiment [9], the Potency entry is “inactive”.
Regarding `CC(=O)[C@H]1CC[C@H]2[C@@H]3CC[C@H]4C[C@](C)(O)CC[C@]4(C)[C@H]3CC[C@]12C`, the activity, negative = inhibition was 3.34% (inactive) in experiment [2] (parasite line A) and 12.8% (inactive) in experiment [2] (parasite line B). Also, the Potency result in [3], in experiment [4], in [5], in experiment [6], in experiment [7] and in experiment [8] was “inactive” each time. Besides, the Potency entry in [9] is “inactive”.
Consider `CCN(C(C)=O)c1cccc(-c2ccnc3c(C#N)cnn23)c1`, for which the activity, negative = inhibition in [2] (parasite line A) is 6.76% (inactive); in experiment [2] (parasite line B) it was 2.02% (inactive). For the same compound, the Potency result in [3], in [4], in [5], in [6], in experiment [7] and in [8] was “inactive” throughout. The Potency result in [9] was “inactive”.
`OCCOc1ccccc1`: the activity, negative = inhibition in [2] (parasite line A) was 10.1% (inactive); in experiment [2] (parasite line B), 6.31% (inactive). In addition, the Potency entry in experiment [3], in [4], in experiment [5], in experiment [6], in experiment [7] and in experiment [8] was “inactive” each time. The Potency result in experiment [9] was “inactive”.
`CCOP(=S)(OCC)Oc1cc(C)nc(C(C)C)n1`: the activity, negative = inhibition in experiment [2] (parasite line A) is 5.69% (inactive); in experiment [2] (parasite line B) it was 9.55% (inactive). Besides, the Potency entry in experiment [3], in experiment [4], in [5], in [6], in experiment [7] and in experiment [8] was “inactive” in each case. Further, the Potency entry in experiment [9] was “inactive”.
Take `CC(C)=CC1C(C(=O)OCc2cccc(Oc3ccccc3)c2)C1(C)C` (configuration not stated): the values for the activity, negative = inhibition in experiment [2] (parasite line A) and in experiment [2] (parasite line B) were -11.7% (inactive) and -17.5% (inactive), respectively. Moreover, the Potency entry in [3], in experiment [5], in experiment [6], in [7], in experiment [8] and in experiment [9] was “inactive” each time. Further, in experiment [4], the Potency was 12.6 µM (active).

(Values after PubChem BioAssay (NCATS).)
